Measurements reported in PubChem BioAssay AID1159580 (chemical genetic matrix, 2015).
About 2,000 (36%) of roughly 5,500 compounds were called active. Inconclusive results (about 18%) are left out. Rule as the data show it: active = normalized growth mostly below about 0.91 (no sharp cut-off); inconclusive = no clear call, values can overlap the other calls; inactive = mostly above about 0.92. This is one part of the list.

Assay: chemical genetic growth profiling, strain panel (AID 1159580);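 also: tested at 20 µM; growth read once vehicle control cultures reached saturation at 30 °C; 1 = growth at the plate median or of vehicle wells; lower values mean less growth of the strain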
Details: S. cerevisiae deletion strains, growth OD
[1] = locus YBR229C, strain ROT2, active compounds read low
[2] = locus YDL101C, strain DUN1, active compounds read low
[3] = locus YDR150W, strain NUM1, active compounds read low
[4] = locus YEL061C, strain CIN8, active compounds read low
[5] = locus YGR078C, strain PAC10, active compounds read low
[6] = locus YHR030C, strain SLT2, active compounds read low
[7] = locus YJR043C, strain POL32, active compounds read low
[8] = locus YJR075W, strain HOC1, active compounds read low
[9] = locus YLR039C, strain RIC1, active compounds read low
[10] = locus YLR262C, strain YPT6, active compounds read low
[11] = locus YMR263W, strain SAP30, active compounds read low
[12] = locus YNL153C, strain GIM3, active compounds read low
[13] = locus YNL322C, strain KRE1, active compounds read low

Measured: normalized growth

c1ccc(-c2nc(-c3cccs3)cs2)cc1
inactive: [2] 0.988 | [3] 0.939 | [7] 0.973 | [11] 0.931 | [12] 0.983
active: locus YAL013W, strain DEP1, active compounds read low 0.916 | [1] 0.877 | locus YCL061C, strain MRC1, active compounds read low 0.895 | [4] 0.838 | [5] 0.88 | [6] 0.166 | locus YHR087W, strain rtc3, active compounds read low 0.744 | [8] 0.707 | [9] 0.273 | locus YLR058C, strain SHM2 (second series), active compounds read low 0.859 | locus YLR085C, strain ARP6, active compounds read low 0.408 | [10] 0.274 | locus YML094W, strain GIM5, active compounds read low 0.866 | locus YMR219W, strain ESC1, active compounds read low 0.919 | locus YNL298W, strain CLA4 (second series), active compounds read low 0.714 | [13] 0.914 | locus YNR030W, strain Alg12, active compounds read low 0.693 | locus YPL055C, strain LGE1, active compounds read low 0.768 | locus YPL241C, strain CIN2, active compounds read low 0.813 | locus YPR135W, strain CTF4, active compounds read low 0.341

C=C(C)C1(O)OC(=O)C=C1OC (stereo not given)
inactive: locus YBR021W, strain FUR4, active compounds read low 0.995 | [1] 0.944 | locus YCL029C, strain bik1, active compounds read low 0.977 | locus YDL035C, strain GPR1, active compounds read low 0.987 | locus YDL074C, strain BRE1, active compounds read low 1.01 | [2] 0.994 | locus YDL185W, strain tfp1, active compounds read low 0.968 | locus YDL192W, strain arf1, active compounds read low 0.984 | locus YDR101C, strain arx1, active compounds read low 1 | [3] 0.986 | locus YDR162C, strain NBP2, active compounds read low 0.961 | locus YDR318W, strain mcm21, active compounds read low 0.981 | locus YDR388W, active compounds read low 0.997 | locus YDR502C, strain sam2, active compounds read low 0.996 | [4] 0.989 | locus YER110C, active compounds read low 0.991 | locus YER155C, strain BEM2, active compounds read low 0.996 | locus YER167W, strain BCK2, active compounds read low 0.978 | locus YGL078C, strain dbp3, active compounds read low 0.991 | locus YGL086W, strain mad1, active compounds read low 1.03 | locus YGL248W, strain PDE1, active compounds read low 0.978 | [5] 1.03 | locus YGR135W, strain pre9, active compounds read low 0.983 | locus YGR252W, strain gcn5, active compounds read low 0.98 | [6] 0.981 | locus YHR079C, strain IRE1 (second series), active compounds read low 0.986 | locus YHR094C, strain hxt1, active compounds read low 0.983 | locus YHR129C, strain ARP1, active compounds read low 0.985 | locus YHR200W, strain rpn10, active compounds read low 0.994 | locus YIL066C, strain RNR3, active compounds read low 0.965 | locus YIL073C, strain SPO22, active compounds read low 0.978 | locus YIL125W, strain kgd1, active compounds read low 0.98 | locus YIR030C, strain dcg1, active compounds read low 0.986 | locus YJL095W, strain BCK1, active compounds read low 1.06 | locus YJL134W, strain LCB3, active compounds read low 0.981 | locus YJL168C, strain set2, active compounds read low 0.992 | locus YJL187C, strain SWE1 (second series), active compounds read low 1 | [7] 0.948 | [8] 1.03 | locus YKL009W, strain mrt4, active compounds read low 1.01 | locus YKL068W, active compounds read low 0.965 | locus YKL085W, strain MDH1 (second series), active compounds read low 0.962 | locus YKL085W, strain MDH1, active compounds read low 0.962 | locus YKL190W, strain CNB1, active compounds read low 1 | locus YKR001C, strain vps1, active compounds read low 0.995 | [9] 0.963 | locus YLR058C, strain SHM2, active compounds read low 0.97 | locus YLR102C, strain apc9, active compounds read low 0.99 | [10] 0.918 | locus YLR268W, strain sec22, active compounds read low 1.04 | locus YLR330W, strain CHS5, active compounds read low 0.992 | locus YLR342W, strain FKS1 (second series), active compounds read low 0.985 | locus YLR371W, strain rom2, active compounds read low 0.97 | locus YLR418C, strain cdc73, active compounds read low 0.964 | locus YML016C, strain PPZ1, active compounds read low 0.978 | locus YML032C, strain rad52, active compounds read low 0.975 | locus YML124C, strain tub3, active compounds read low 0.984 | locus YMR078C, strain ctf18, active compounds read low 0.991 | locus YMR223W, strain ubp8, active compounds read low 0.992 | [11] 1.01 | locus YMR307W, strain GAS1, active compounds read low 0.947 | locus YNL067W, strain RPL9B, active compounds read low 1.03 | locus YNL128W, strain TEP1, active compounds read low 0.997 | [12] 1.02 | locus YNL233W, strain BNI4, active compounds read low 1.04 | locus YNL250W, strain rad50, active compounds read low 0.958 | locus YNL271C, strain bni1, active compounds read low 0.989 | locus YNL298W, strain CLA4, active compounds read low 1.02 | locus YNL307C, strain MCK1, active compounds read low 0.999 | [13] 0.98 | locus YNR052C, strain pop2, active compounds read low 1.01 | locus YOL006C, strain TOP1, active compounds read low 1.05 | locus YOL012C, strain htz1 1.2 | locus YOL147C, strain pex11, active compounds read low 0.991 | locus YOR061W, strain CKA2, active compounds read low 0.964 | locus YOR069W, strain VPS5, active compounds read low 0.985 | locus YOR136W, strain idh2, active compounds read low 1 | locus YOR144C, strain elg1, active compounds read low 0.981 | locus YOR184W, strain ser1, active compounds read low 0.973 | locus YOR316C, strain cot1, active compounds read low 0.994 | locus YPR119W, strain clb2, active compounds read low 0.987 | locus YPR141C, strain kar3, active compounds read low 0.977 | locus YPR163C, strain tif3, active compounds read low 0.99 | locus YPR167C, strain met16, active compounds read low 0.992 | strain wtn01, active compounds read low 1.02
